# About 110 (5.5%) of roughly 2,000 compounds showed an effect of 50% or more. The sample as a whole holds a higher share of strong results than the screen did.
# Target: Genome polyprotein (dengue virus type 2) (UniProt P29990)
# [1] = Thailand/16681/1984, Concentration 25.0 uM, Number of replicates 1.0
smiles,measurement,setting,value
Cc1cc(N)c2cccc(Br)c2n1,inhibition,"Thailand/16681/1984, Concentration 49.95 uM, Number of replicates 2.0, Standard deviation 5.849609152234285 %",-8.02%
same,inhibition,"Thailand/16681/1984, Concentration 99.9 uM, Number of replicates 2.0, Standard deviation 5.75747614138947 %",-7.97%
Cc1cc(CO)c2cccc(Cc3ccccc3NC(=O)Cc3c[nH]c4ccccc34)c2n1,inhibition,"Thailand/16681/1984, Concentration 49.95 uM, Number of replicates 2.0, Standard deviation 1.1797806526631314 %",5.6%
same,inhibition,"Thailand/16681/1984, Concentration 99.9 uM, Number of replicates 2.0, Standard deviation 0.9471475819719768 %",13.1%
CNC(=O)c1cc(Cl)ccc1NS(=O)(=O)c1cc(Cl)cc(C(=O)NC)c1OC,inhibition,"Thailand/16681/1984, Concentration 49.5 uM, Number of replicates 2.0, Standard deviation 3.5107220562143744 %",-1.24%
same,inhibition,"Thailand/16681/1984, Concentration 99.01 uM, Number of replicates 2.0, Standard deviation 4.644293157051252 %",1.93%
same,inhibition,"Thailand/16681/1984, Concentration 198.0 uM, Number of replicates 2.0, Standard deviation 3.3165321375743706 %",8.2%
O=Cc1ccc(N2CCC(C(=O)Nc3ccc(F)cc3C(F)(F)F)CC2)cc1,inhibition,[1],12.5%
O=C(O)c1cnn(C2CCN(C(=O)c3ccnc4[nH]cnc34)CC2)c1,inhibition,"Thailand/16681/1984, Concentration 49.5 uM, Number of replicates 2.0, Standard deviation 1.214191700010942 %",-2.48%
same,inhibition,"Thailand/16681/1984, Concentration 99.01 uM, Number of replicates 2.0, Standard deviation 1.7130868961137902 %",-2.88%
same,inhibition,"Thailand/16681/1984, Concentration 198.0 uM, Number of replicates 2.0, Standard deviation 1.3863533153956358 %",-2.86%
COc1ccccc1OCCn1cc(C2CCNCC2)c(C)n1,inhibition,"Thailand/16681/1984, Concentration 49.5 uM, Number of replicates 2.0, Standard deviation 0.4008605306484476 %",-1.35%
same,inhibition,"Thailand/16681/1984, Concentration 99.01 uM, Number of replicates 2.0, Standard deviation 0.8515456477601485 %",0.612%
same,inhibition,"Thailand/16681/1984, Concentration 198.0 uM, Number of replicates 2.0, Standard deviation 0.3007587308619815 %",2.21%
N[C@H]1CC[C@H](NC(=O)[C@@H](NC(=O)OCc2ccccc2)c2ccc(OCc3ccccc3)cc2)C1,inhibition,"Thailand/16681/1984, Concentration 49.5 uM, Number of replicates 2.0, Standard deviation 0.9979193615621401 %",-9.06%
same,inhibition,"Thailand/16681/1984, Concentration 49.5 uM, Number of replicates 2.0, Standard deviation 5.780389191288721 %",-6.13%
same,inhibition,"Thailand/16681/1984, Concentration 99.01 uM, Number of replicates 2.0, Standard deviation 0.21863424783935215 %",-6.77%
same,inhibition,"Thailand/16681/1984, Concentration 99.01 uM, Number of replicates 2.0, Standard deviation 4.8738871027899835 %",-4.83%
same,inhibition,"Thailand/16681/1984, Concentration 198.0 uM, Number of replicates 2.0, Standard deviation 0.20009536646595624 %",3.56%
same,inhibition,"Thailand/16681/1984, Concentration 198.0 uM, Number of replicates 2.0, Standard deviation 2.9330264990309507 %",6.71%
Cn1cc(NC(=O)c2ccccc2C(F)(F)F)c(-c2ccc(O)cc2)n1,inhibition,"Thailand/16681/1984, Concentration 49.5 uM, Number of replicates 2.0, Standard deviation 1.4149767575059302 %",-3.58%
same,inhibition,"Thailand/16681/1984, Concentration 99.01 uM, Number of replicates 2.0, Standard deviation 0.6191126751592 %",-2.21%
same,inhibition,"Thailand/16681/1984, Concentration 198.0 uM, Number of replicates 2.0, Standard deviation 0.2617465963559337 %",-3.21%
O=C1NCC[C@@H]1CNS(=O)(=O)c1ccc(Oc2ccccc2Cl)cc1,inhibition,"Thailand/16681/1984, Concentration 49.5 uM, Number of replicates 2.0, Standard deviation 4.002985951466216 %",-0.264%
same,inhibition,"Thailand/16681/1984, Concentration 99.01 uM, Number of replicates 2.0, Standard deviation 4.526482853100752 %",0.42%
same,inhibition,"Thailand/16681/1984, Concentration 198.0 uM, Number of replicates 2.0, Standard deviation 4.411103663666057 %",2.4%
O=C1NCCC[C@@H]1CNS(=O)(=O)c1ccc(Oc2ccccc2Cl)cc1,inhibition,"Thailand/16681/1984, Concentration 49.5 uM, Number of replicates 2.0, Standard deviation 0.9940716071741866 %",-2.68%
same,inhibition,"Thailand/16681/1984, Concentration 99.01 uM, Number of replicates 2.0, Standard deviation 0.27557480876496404 %",-0.801%
same,inhibition,"Thailand/16681/1984, Concentration 198.0 uM, Number of replicates 2.0, Standard deviation 0.9840594547230297 %",1.79%
O=C(N[C@H]1CCNC1=O)c1cc(Cl)ccc1NS(=O)(=O)c1ccc(Oc2ccccc2Cl)cc1,inhibition,"Thailand/16681/1984, Concentration 49.5 uM, Number of replicates 2.0, Standard deviation 0.36576586141779044 %",30.3%
same,inhibition,"Thailand/16681/1984, Concentration 99.01 uM, Number of replicates 2.0, Standard deviation 0.2318278972972024 %",51.8%
same,inhibition,"Thailand/16681/1984, Concentration 198.0 uM, Number of replicates 2.0, Standard deviation 0.7755829345495912 %",18.9%
O=C1C[C@@H](CNC(=O)c2cc(Cl)ccc2NS(=O)(=O)c2ccc(Oc3ccccc3Cl)cc2)CN1,inhibition,"Thailand/16681/1984, Concentration 49.5 uM, Number of replicates 2.0, Standard deviation 1.683767946709369 %",12.4%
same,inhibition,"Thailand/16681/1984, Concentration 99.01 uM, Number of replicates 2.0, Standard deviation 0.12281254481286434 %",57.2%
same,inhibition,"Thailand/16681/1984, Concentration 198.0 uM, Number of replicates 2.0, Standard deviation 0.21046989752060982 %",53.6%
O=C(NC[C@H]1CCCO1)c1cc(Cl)ccc1NS(=O)(=O)c1ccc(Oc2ccccc2Cl)cc1,inhibition,"Thailand/16681/1984, Concentration 49.5 uM, Number of replicates 2.0, Standard deviation 0.11391652520397291 %",86.2%
same,inhibition,"Thailand/16681/1984, Concentration 99.01 uM, Number of replicates 2.0, Standard deviation 0.06140357500812747 %",84.7%
same,inhibition,"Thailand/16681/1984, Concentration 198.0 uM, Number of replicates 2.0, Standard deviation 0.13037604965923533 %",79.4%
O=C1C[C@@H](NS(=O)(=O)c2ccc(Oc3ccccc3Cl)cc2)CCN1,inhibition,"Thailand/16681/1984, Concentration 49.5 uM, Number of replicates 2.0, Standard deviation 1.1905021365747266 %",-5.52%
same,inhibition,"Thailand/16681/1984, Concentration 99.01 uM, Number of replicates 2.0, Standard deviation 1.0784606403673063 %",-3.29%
same,inhibition,"Thailand/16681/1984, Concentration 198.0 uM, Number of replicates 2.0, Standard deviation 1.453680839379123 %",-1%
O=C(NCC1CC1)c1cc(Cl)ccc1NS(=O)(=O)c1ccc(Oc2ccccc2Cl)cc1,inhibition,"Thailand/16681/1984, Concentration 49.5 uM, Number of replicates 2.0, Standard deviation 0.6779748794958176 %",77.8%
same,inhibition,"Thailand/16681/1984, Concentration 99.01 uM, Number of replicates 2.0, Standard deviation 0.21598068225710626 %",88.2%
same,inhibition,"Thailand/16681/1984, Concentration 198.0 uM, Number of replicates 2.0, Standard deviation 0.009057863507173258 %",87%
C[C@H](NC(=O)C1CCN(c2ccc(C=O)cc2)CC1)c1ccc(Br)cc1,inhibition,[1],12.7%
O=C(N[C@@H](C(=O)NC1CCNCC1)c1ccc(OCc2ccccc2)cc1)OCc1ccccc1,inhibition,"Thailand/16681/1984, Concentration 49.5 uM, Number of replicates 2.0, Standard deviation 0.04752487067458113 %",-0.225%
same,inhibition,"Thailand/16681/1984, Concentration 99.01 uM, Number of replicates 2.0, Standard deviation 0.6611370067327399 %",-0.49%
same,inhibition,"Thailand/16681/1984, Concentration 198.0 uM, Number of replicates 2.0, Standard deviation 1.22541945186685 %",2.06%
